Assay results from the supplement of paper PMC10646978.
± gives the standard deviation.

What was measured:
Conditions in all cases: modulator concentration 10 µM
[1] = tested on: RAW-Dual (murine macrophage reporter line); assay: NF-kB reporter (SEAP) activity fold change vs agonist alone; higher = enhanced NF-kB activity
Summary of the method: (§1)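 Compound reached 10 μM final in each well by pin transfer, onto RAW-Dual murine macrophage reporter cells seeded at 50 000 per well in 384-well plates. After 1 hour at 37 °C, the cells were stimulated overnight with a PRR agonist. SEAP in the supernatant was read with QUANTI-Blue at 620 nm absorbance for NF-κB, and Lucia luciferase was read with QUANTI-Luc luminescence for IRF. Each signal was turned into fold change against the mean agonist-only control on the same plate, and two replicate plates were averaged with propagated errors.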

[2] = tested on: RAW-Dual (murine macrophage reporter line); assay: IRF reporter (Lucia luciferase) activity fold change vs agonist alone; higher = enhanced IRF activity
Summary of the method: as §1

[3] = tested on: RAW-Dual (murine macrophage reporter line); assay: viability score (confluency relative to resting cells, overnight) (fraction); higher = more viable, active = viable (0.7 or more)
Summary of the method: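 Overnight exposure to 10 μM final compound was carried out on RAW-Dual macrophages in 384-well plates. IncuCyte software generated two confluency masks over all wells imaged with IncuCyte. The viability score gives confluency in relation to resting cells. A compound met the cutoff if each mask exceeded 70% of resting cells.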

[4] = agonist: CpG ODN 1826 0.5 ug/mL

| Structure (SMILES) | NF-kB reporter [1, 4] | NF-kB reporter ([1]; agonist: LPS 0.1 ug/mL) | NF-kB reporter ([1]; agonist: MPLA […]) | IRF reporter ([2]; agonist: 3'3'-cGAMP 10 ug/mL) | IRF reporter ([2]; agonist: LPS 0.1 ug/mL) | IRF reporter ([2]; agonist: MPLA […]) | viability score [3] |
| --- | --- | --- | --- | --- | --- | --- | --- |
| CCc1nc2ccccc2[nH]1 | 1.04 ± 0.18 | 0.954 ± 0.076 | 1.06 ± 0.1 | 0.998 ± 0.028 | 1.23 ± 0.12 | 1.44 ± 0.21 | 1.01 (active) |
| CC(C)NC[C@H](O)COc1ccc(CCOCC2CC2)cc1.Cl | 1.15 ± 0.1 | 1.07 ± 0.16 | 1.11 ± 0.037 | 0.871 ± 0.11 | 0.987 ± 0.09 | 0.868 ± 0.12 | 1 (active) |
| O=S(=O)(Oc1cccc2ccccc12)c1ccc(F)cc1 | 0.832 ± 0.1 | 0.926 ± 0.096 | 1.12 ± 0.1 | 0.789 ± 0.036 | 1.06 ± 0.064 | 1.12 ± 0.096 | 0.999 (active) |
| CC(NCCC(c1ccccc1)c1ccccc1)c1ccccc1.Cl (stereo not drawn) | 0.274 ± 0.11 | 0.64 ± 0.047 | 0.67 ± 0.075 | 0.735 ± 0.058 | 0.929 ± 0.13 | 1 ± 0.13 | 0.204 (inactive) |
| O=C(CSc1ccc2nc(-c3ccccc3)cn2n1)Nc1ccc(Br)cc1 | 0.931 ± 0.2 | 0.957 ± 0.077 | 0.995 ± 0.15 | 0.624 ± 0.017 | 1.21 ± 0.25 | 1.31 ± 0.23 | 0.988 (active) |
| Cc1nnc(NN=Cc2ccc(O)c([N+](=O)[O-])c2)[nH]c1=O | 1.07 ± 0.14 | 1.01 ± 0.097 | 1.03 ± 0.035 | 0.98 ± 0.045 | 0.979 ± 0.14 | 1.01 ± 0.25 | 0.992 (active) |
| NC(=O)CSc1nc2ccccc2[nH]1 | 1.1 ± 0.088 | 1.07 ± 0.081 | 0.998 ± 0.037 | 0.985 ± 0.16 | 1.09 ± 0.13 | 0.992 ± 0.16 | 0.997 (active) |
| Cl.N=C(N)NCCC[C@H](N)C(=O)O | 1.12 ± 0.27 | 0.995 ± 0.08 | 1.03 ± 0.081 | 0.896 ± 0.036 | 1.38 ± 0.15 | 1.2 ± 0.23 | 1.01 (active) |
| CN(C)CCOC(=O)COc1ccc(Cl)cc1.Cl | 1.11 ± 0.084 | 1.09 ± 0.088 | 1.01 ± 0.038 | 0.882 ± 0.076 | 0.963 ± 0.043 | 0.964 ± 0.08 | 0.999 (active) |
| COc1cc2nc(N(C)CCCNC(=O)C3CCCO3)nc(N)c2cc1OC (stereo not drawn) [Prestw-322] | 1.45 ± 0.43 | 0.957 ± 0.11 | 1.02 ± 0.068 | 0.695 ± 0.13 | 0.934 ± 0.35 | 0.866 ± 0.11 | 0.996 (active) |
| NC(=NOC(=O)c1ccc2nsnc2c1)c1ncon1 | 1.04 ± 0.17 | 0.965 ± 0.084 | 0.905 ± 0.088 | 0.922 ± 0.035 | 1.05 ± 0.11 | 1.18 ± 0.12 | 0.996 (active) |
| COC(CNC(=O)c1cccc(Br)c1)c1ccccc1C (stereo not drawn) | 0.649 ± 0.056 | 0.999 ± 0.097 | 0.873 ± 0.04 | 0.832 ± 0.032 | 0.96 ± 0.1 | 0.901 ± 0.21 | 1 (active) |
| O=S(=O)(NN=Cc1c[nH]c2ccccc12)c1ccc(Cl)cc1 | 0.627 ± 0.053 | 0.619 ± 0.029 | 0.844 ± 0.078 | 0.0905 ± 0.0084 | 1.32 ± 0.11 | 1.31 ± 0.13 | 0.962 (active) |
| CCS(=O)(=O)c1ccc(-c2cccc(NC(=O)CC3CCCC3)c2)nn1 | 1.19 ± 0.099 | 0.932 ± 0.073 | 1.01 ± 0.029 | 0.905 ± 0.033 | 0.973 ± 0.056 | 0.926 ± 0.13 | 0.999 (active) |
| Cc1cc(-n2cc(C(=O)N3CCOCC3)nn2)ccc1F | 1.06 ± 0.33 | 1.1 ± 0.075 | 1.02 ± 0.065 | 0.98 ± 0.045 | 1.01 ± 0.17 | 1.14 ± 0.17 | 0.991 (active) |
| CCN1CCN(Cc2ccc(Nc3ncc(F)c(-c4cc(F)c5nc(C)n(C(C)C)c5c4)n3)nc2)CC1.CS(=O)(=O)O | 0.095 ± 0.023 | 0.793 ± 0.04 | 3.04 ± 0.21 | 0.29 ± 0.018 | 0.19 ± 0.035 | 0.314 ± 0.03 | 0.852 (active) |
| O=C(CCCC(=O)Nc1ccc(Cl)c(Cl)c1)Nc1ccc(Cl)c(Cl)c1 | 0.964 ± 0.076 | 1.02 ± 0.062 | 0.914 ± 0.068 | 0.963 ± 0.029 | 1.41 ± 0.13 | 1.13 ± 0.14 | 1.01 (active) |
| COc1ccc(-n2ncc3c(Nc4cc(OC)c(OC)c(OC)c4)ncnc32)cc1 | 1.13 ± 0.05 | 0.938 ± 0.078 | 1.09 ± 0.085 | 0.821 ± 0.044 | 1.04 ± 0.26 | 1.28 ± 0.45 | 0.887 (active) |
| O=S(=O)(Cc1ccccc1)c1nc2ccccc2n1Cc1ccc(Cl)cc1 | 0.661 ± 0.045 | 1.1 ± 0.071 | 0.978 ± 0.057 | 1.32 ± 0.059 | 1.35 ± 0.092 | 1.36 ± 0.19 | 0.965 (active) |
| O=C1CCCc2[nH]ccc21 | 1.03 ± 0.12 | 1.03 ± 0.11 | 1.01 ± 0.092 | 1.02 ± 0.084 | 1.04 ± 0.094 | 0.998 ± 0.21 | 0.999 (active) |
| O=C(Nc1ccccc1Cl)c1ccc(OCC2CCCO2)nc1 (stereo not drawn) | 1.17 ± 0.066 | 1.06 ± 0.12 | 0.981 ± 0.026 | 1.3 ± 0.35 | 1 ± 0.058 | 0.976 ± 0.098 | 0.999 (active) |
| COc1ccc(NC(=O)CN2C(=O)c3ccccc3C2=O)c([N+](=O)[O-])c1 | 0.798 ± 0.064 | 0.948 ± 0.087 | 0.989 ± 0.11 | 0.963 ± 0.048 | 1.29 ± 0.082 | 1.36 ± 0.13 | 1.01 (active) |
| COc1cc2c(cc1Cc1cccc(Cl)c1F)c(=O)c(C(=O)O)cn2[C@H](CO)C(C)C | 0.941 ± 0.14 | 1.04 ± 0.27 | 1.25 ± 0.085 | 0.822 ± 0.026 | 1.13 ± 0.12 | 0.848 ± 0.079 | 0.936 (active) |
| CCOC(=O)C1=C(C)NC(C)=C(C(=O)OC)C1c1ccc([N+](=O)[O-])cc1 (stereo not drawn) | 0.97 ± 0.24 | 1.01 ± 0.12 | 1.13 ± 0.23 | 1.16 ± 0.049 | 1.01 ± 0.21 | 1.09 ± 0.21 | 0.985 (active) |
